{
  "source": "PubChem BioAssay (NCI)",
  "note": "This is part of a sample that, as a whole, favours compounds with a hit. Of some 83,000 tested, about 20% had one in any assay.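 In brief: 96-well plates, 48 h treatment, single concentration, percent growth endpoint.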 Active and inactive are the calls of the source. How the source made its calls: active means growth percent below 10; inactive means the rest.",
  "data": [
    {"system": "CAKI-1 renal", "experiment": "NCI-60 one-dose screen, 48 h (100 = growth as untreated, 0 = no growth, -100 = all killed)", "details": "10 µM unless noted", "values": [
      {"compound": "Nc1nc(Nc2ccc(Cl)cc2)nn1S(=O)(=O)c1ccc(-c2ccc(F)cc2)cc1", "growth": "59.8% (inactive)"},
      {"compound": "N#Cc1c(N)n2c(nc1=Nc1ccc(Cl)cc1)sc1cc(Cl)ccc12", "growth": "75.5% (inactive)"},
      {"compound": "O[C@H]1CO[C@H]2[C@@H]1OC[C@@H]2Oc1ccc(Nc2nc(Nc3ccc(F)c(Cl)c3)ncc2F)cc1Cl", "growth": "93.5% (inactive)"},
      {"compound": "CS(=O)(=O)c1ccc(-c2nc3cc(Cl)ccc3n2CC(=O)N/N=C/c2ccc(Cl)cc2)cc1", "growth": "71.3% (inactive)"},
      {"compound": "CC[C@]1(O)C[C@H]2CN(CCc3c([nH]c4ccccc34)[C@@](C(=O)OC)(c3cc4c(cc3OC)N(C=O)[C@H]3[C@@](O)(C(=O)OC)[C@H](OC(C)=O)[C@]5(CC)C=CCN6CC[C@]43[C@@H]65)C2)C1", "growth": "26.5% (inactive)"},
      {"compound": "N=C(N)c1ccc(-c2ccc(-c3ccc(Cl)cc3Cl)o2)nc1", "growth": "53.8% (inactive)"},
      {"compound": "COc1cc(C(=O)/C=C/c2c(-c3ccc(F)cc3)nc3ncccn23)cc(OC)c1OC", "growth": "16.2% (inactive)"},
      {"compound": "COc1cc(-c2ccc(-c3ccc(C(=N)N)nc3)s2)cc(OC)c1OC", "growth": "95.9% (inactive)"},
      {"compound": "N#Cc1c(N)n2c(nc1=Nc1ccc([N+](=O)[O-])cc1)sc1cc(Cl)ccc12", "growth": "85.2% (inactive)"},
      {"compound": "CCCc1cc(=O)oc2c3c(c4c(c12)OC(C)(C)C=C4)O[C@@H](C)[C@H](C)C3=O", "growth": "72.8% (inactive)"},
      {"compound": "CN(C)c1ccc(-c2cc(-c3ccc(Nc4nc(Nc5ccccc5)nc(Nc5ccc(Cl)cc5)n4)cc3)nc(N)n2)cc1", "growth": "39.5% (inactive)"}
    ]},
    {"system": "A498 renal", "experiment": "NCI-60 one-dose screen, 48 h (100 = growth as untreated, 0 = no growth, -100 = all killed)", "details": "10 µM unless noted", "values": [
      {"compound": "CCN(CC)CC(=O)Nc1cccc(C(=O)OC(C)C)c1", "growth": "140% (inactive)"},
      {"compound": "CCCCOC(=O)c1ccc(NC(=O)C(C)N2CCOCC2)cc1", "note": "(stereo not drawn)", "growth": "99.5% (inactive)"},
      {"compound": "CN1C[C@@H](c2ccc(Cl)cc2)[C@]2(NC(=S)N(c3ccc(F)c(Cl)c3)C2=O)[C@@]12C(=O)NC1C=CC(Cl)=C[C@H]12", "note": "(stereo partly drawn)", "growth": "66.8% (inactive)"},
      {"compound": "OC(CBr)c1ccnc2ccccc12", "note": "(stereo not drawn)", "growth": "102% (inactive)"},
      {"compound": "CCCCNCC(=O)Nc1ccc(C(=O)OCC)cc1", "growth": "101% (inactive)"},
      {"compound": "CCCCCOC(=O)c1cccc(NC(=O)CN(CC)CC)c1", "growth": "113% (inactive)"},
      {"compound": "N#Cc1c(N)n2c(nc1=Nc1ccc(Cl)cc1)sc1cc(Cl)ccc12", "growth": "91.1% (inactive)"},
      {"compound": "CCN(CC)CCOC(=O)Nc1ccccc1Cl", "growth": "114% (inactive)"},
      {"compound": "CCN(CC)c1ccc(Nc2ccc(CC(=O)c3ccccc3)cc2)cc1", "growth": "99.7% (inactive)"},
      {"compound": "O[C@H]1CO[C@H]2[C@@H]1OC[C@@H]2Oc1ccc(Nc2nc(Nc3ccc(F)c(Cl)c3)ncc2F)cc1Cl", "growth": "94.4% (inactive)"},
      {"compound": "CS(=O)(=O)c1ccc(-c2nc3cc(Cl)ccc3n2CC(=O)N/N=C/c2ccc(Cl)cc2)cc1", "growth": "68.4% (inactive)"},
      {"compound": "COc1cc2c(cc1OC)-c1ccc3cc4c(cc3c1N(CCN(C)C)C2)OCO4", "growth": "-33.8% (active)"},
      {"compound": "CCN(CC)CCCC(C)NCc1ccccc1", "note": "(stereo not drawn)", "growth": "105% (inactive)"},
      {"compound": "CCOC(=O)c1ccc(NC(=O)CCCN(CC)CC)cc1", "growth": "118% (inactive)"},
      {"compound": "CCC(C)NCc1ccccc1", "note": "(stereo not drawn)", "growth": "88.8% (inactive)"},
      {"compound": "CCCNCC(=O)Nc1ccc(C(=O)OC(C)(C)CC)cc1", "growth": "108% (inactive)"},
      {"compound": "O=C(Nc1ccccc1Cl)OCCN1CCOCC1", "growth": "129% (inactive)"},
      {"compound": "O=C1N(c2ccccc2)C(=S)N[C@]12[C@H](c1ccccc1)C1CCCN1[C@]21C(=O)NC2C=CC(Cl)=C[C@H]21", "note": "(stereo partly drawn)", "growth": "107% (inactive)"},
      {"compound": "CCOC(=O)c1c(C)nc2c(c1N)/C(=C/c1ccc(OC)cc1)C(=O)N2Cc1ccc(F)cc1", "growth": "-44.2% (active)"},
      {"compound": "COc1ccc(C2CC(c3cnccn3)=NN2)cc1OC", "note": "(stereo not drawn)", "growth": "112% (inactive)"},
      {"compound": "COc1cc2c(cc1OC)-c1ccc3cc4c(cc3c1N(CCCN(C)C)C2)OCO4", "growth": "8.3% (active)"},
      {"compound": "CCCCCOC(=O)c1ccc(NC(=O)CNCC(C)C)cc1", "growth": "71.8% (inactive)"},
      {"compound": "COc1cc(-c2cccc([N+](=O)[O-])c2)c(-c2nc(-c3ccccc3)c(-c3ccccc3)n2C2CC2)cc1OC", "growth": "77.6% (inactive)"},
      {"compound": "COc1cc(C(=O)/C=C/c2c(-c3ccc(F)cc3)nc3ncccn23)cc(OC)c1OC", "growth": "69.9% (inactive)"},
      {"compound": "N#Cc1cnn2c(-c3ccc(Cl)cc3)nc(NC3CC3)nc12", "growth": "84.5% (inactive)"},
      {"compound": "COc1cc2c(cc1OC)-c1ccc3cc4c(cc3c1N(CCCN1CCCCC1)C2)OCO4", "growth": "65% (inactive)"},
      {"compound": "COc1cccc(CCC2CCCN(c3cc(C)nc(N)n3)C2)c1", "note": "(stereo not drawn)", "growth": "-2.99% (active)"}
    ]}
  ]
}
